# Measurements from PubChem BioAssay (NCI).
# Compounds without any hit were thinned out: in the full panel of roughly 83,000, 20% have a hit.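 Plates (96-well) were seeded with cells, treated with compound at one concentration, and incubated for 48 hours before percent growth was determined.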 Activity calls are given as the source filed them. The calls were made as follows: active = growth percent below 10; inactive = the rest.
# Tested on: MDA-MB-468 breast
# Assay: NCI-60 one-dose screen, 48 h (100 = growth as untreated, 0 = no growth, -100 = all killed)
# Conditions: 10 µM unless noted
row,SMILES,growth
1,O=C(NS(=O)(=O)c1ccc2ccccc2c1)n1cc(-c2ccncc2)c(-c2ccc(Cl)c(O)c2)n1,78.3% (inactive)
2,O=C1NC(=C(Cl)Cl)/C(=N/S(=O)(=O)N2CCCCC2CC2(C(F)(F)F)N=N2)N1 (configuration not stated),-44.8% (active)
3,S=C(SSC(=S)N1CCOCC1)N1CCOCC1,106% (inactive)
4,CCOC(=O)c1cn2ncnc(Oc3ccc(NC(=O)NCCN(C)C)c(Cl)c3)c2c1C,67.4% (inactive)
5,C=C1C(=O)O[C@H]2[C@H]1CC/C(CNC(=O)Cc1c[nH]c3ccccc13)=C\CC[C@@]1(C)O[C@@H]21,-79.9% (active)
6,NC(=O)NS(=O)(=O)c1ccc(N2N=C(C(F)(F)F)CC2c2cc(C(F)(F)F)cc(C(F)(F)F)c2)cc1 (configuration not stated),70.1% (inactive)
7,CN(C)CCCC1(c2ccc(F)cc2)OCc2cc(-c3ccc4cc[nH]c4c3)ccc21 (configuration not stated),-27.1% (active)
